In the supplement of paper PMC8728848:
This excerpt belongs to a sample that is enriched for the strongest signals.

How the values were obtained:
Experiment in all cases: glycan array binding signal (z-score within array); higher = stronger binding
Details in all cases: glycan notation: IUPAC condensed, linker removed
[1] = molecular target: GalNAc(b1-4)GlcNAc(b1-2)Man(a1-3)[GalNAc(b1-4)GlcNAc(b1-2)Man(a1-6)]Man(b1-4)GlcNAc(b1-4)GlcNAc
Method in brief: (§1)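 Arrays were curated from the Consortium for Functional Glycomics database, 3228 in total, and kept only where the protein sequence was available. Binding is expressed as a within-array Z-score. This score was averaged across arrays of the same protein sequence at different concentrations or buffers and across linkers, and negative values can be read as non-binding.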

[2] = molecular target: GlcNAc(a1-4)Gal(b1-4)GalNAc
Method in brief: as §1

[3] = molecular target: GlcNAc(b1-3)Gal(b1-4)GlcNAc(b1-2)Man(a1-3)[GlcNAc(b1-3)Gal(b1-4)GlcNAc(b1-2)Man(a1-6)]Man(b1-4)GlcNAc(b1-4)[Fuc(a1-6)]GlcNAc
Method in brief: as §1

[4] = molecular target: GlcNAc(b1-3)Gal(b1-4)GlcNAc(b1-3)Gal(b1-4)GlcNAc(b1-2)Man(a1-3)[GlcNAc(b1-3)Gal(b1-4)GlcNAc(b1-3)Gal(b1-4)GlcNAc(b1-2)Man(a1-6)]Man(b1-4)GlcNAc(b1-4)GlcNAc
Method in brief: as §1

[5] = molecular target: GlcNAc(b1-3)Gal(b1-4)GlcNAc(b1-3)Gal(b1-4)GlcNAc(b1-2)Man(a1-3)[GlcNAc(b1-3)Gal(b1-4)GlcNAc(b1-3)Gal(b1-4)GlcNAc(b1-2)Man(a1-6)]Man(b1-4)GlcNAc(b1-4)[Fuc(a1-6)]GlcNAc
Method in brief: as §1

[6] = molecular target: GlcNAc6S(b1-3)Gal(b1-4)GlcNAc
Method in brief: as §1

Kdn(a2-3)Gal(b1-3)GlcNAc = molecular target: Kdn(a2-3)Gal(b1-3)GlcNAc
Method in brief: as §1

[7] = molecular target: Man(a1-2)Man(a1-3)[Man(a1-6)]Man(a1-6)[Man(a1-2)Man(a1-3)]Man(b1-4)GlcNAc(b1-4)GlcNAc
Method in brief: as §1

[8] = molecular target: Man(a1-2)Man(a1-6)[Man(a1-3)]Man(a1-6)[Man(a1-2)Man(a1-2)Man(a1-3)]Man
Method in brief: as §1

[9] = molecular target: Man(a1-3)[Man(a1-6)]Man(a1-6)[Man(a1-2)Man(a1-3)]Man(b1-4)GlcNAc(b1-4)GlcNAc
Method in brief: as §1

[10] = molecular target: Man(a1-3)[Man(a1-6)]Man(a1-6)[Man(a1-3)]Man(b1-4)GlcNAc(b1-4)GlcNAc
Method in brief: as §1

Man(b1-4)GlcNAc = molecular target: Man(b1-4)GlcNAc
Method in brief: as §1

[11] = molecular target: Neu5Ac(a2-3)Gal(b1-3)GalNAc(b1-3)Gal(a1-4)Gal(b1-4)Glc
Method in brief: as §1

[12] = molecular target: Neu5Ac(a2-3)Gal(b1-3)GlcNAc(b1-2)Man
Method in brief: as §1

[13] = molecular target: Neu5Ac(a2-3)Gal(b1-4)GlcNAc
Method in brief: as §1

[14] = molecular target: Neu5Ac(a2-3)Gal(b1-4)GlcNAc(b1-2)Man(a1-3)[Neu5Ac(a2-3)Gal(b1-4)GlcNAc(b1-2)Man(a1-6)]Man(b1-4)GlcNAc(b1-4)[Fuc(a1-6)]GlcNAc
Method in brief: as §1

[15] = molecular target: Neu5Ac(a2-3)Gal(b1-4)GlcNAc(b1-2)[Neu5Ac(a2-3)Gal(b1-4)GlcNAc(b1-4)]Man(a1-3)[GlcNAc(b1-4)][Neu5Ac(a2-3)Gal(b1-4)GlcNAc(b1-4)Man(a1-6)]Man(b1-4)GlcNAc(b1-4)GlcNAc
Method in brief: as §1

[16] = molecular target: Neu5Ac(a2-3)Gal(b1-4)[Fuc(a1-3)]GlcNAc(b1-3)Gal(b1-4)[Fuc(a1-3)]GlcNAc(b1-3)Gal(b1-4)[Fuc(a1-3)]GlcNAc
Method in brief: as §1

[17] = molecular target: Neu5Ac(a2-3)[Neu5Ac(a2-6)]GalNAc
Method in brief: as §1

[18] = molecular target: Neu5Ac(a2-6)Gal(b1-4)GlcNAc(b1-2)Man(a1-3)[GlcNAc(b1-4)][Neu5Ac(a2-6)Gal(b1-4)GlcNAc(b1-2)Man(a1-6)]Man(b1-4)GlcNAc(b1-4)GlcNAc
Method in brief: as §1

[19] = molecular target: Neu5Ac(a2-8)Neu5Gc(a2-3)Gal(b1-4)GlcNAc
Method in brief: as §1

[20] = molecular target: Neu5Gc(b2-6)Gal(b1-4)GlcNAc
Method in brief: as §1

B1: PX14379D-pdi-530-26-530 (Parabacteroides distasonis) (protein)
chain: DETVYDKLPADDFGQSTAELNALIGNSHNTMKKFWTEYMHLSECSGSMAVTPTRRGGDWYDGGQYREIYMHTWTSQTSRVKSAWKAATEAIGTCNEAIRKLQNSEILTEEEKAQDVADLRGVRAFWIYVMMDYWGNIPLLTEFHPTDKVFPGNSSRQEVFDWLIQEVEEIKDICPPATTENYGSFTQGAAYSLLAKLYLNAEAWGVTFSGNAYQKVIDNCDKVMAMGYILEPNWKDNFSVTNENSKEAILAATFSSSDTGNDGNVKNELHNNTLHYKDYLSLGITASGTWNGICAQPEYVRLFDEEDARLDGTFLTGLMIDKSTGKPIMTDHNNELNHTIDVNMIPGMEYDGTNWSAVEQHDGARCFKWEFASDLTSSMGNDFHIFRLADIYLMKAEALLRGGGSVSEATALVNTIRERGYGNSDHNYATVTLKEVQLERRLELAWEVYSRQDDIRFGCFTTGMWPQSNCERKADDYLKLLPVSQDAWQVNPNLKQNPGYAAFSK
B1 was tested, and the “glycan array binding signal (z-score)” value [1] was 2.64, the “glycan array binding signal (z-score)” value [2] was -0.622 and the “glycan array binding signal (z-score)” value [3] was 0.749. For the same binder, the “glycan array binding signal (z-score)” value [4] was 2.91, the “glycan array binding signal (z-score)” value [5] was 2.19 and the “glycan array binding signal (z-score)” value [6] was 0.56. For the same binder, the “glycan array binding signal (z-score)” value (Kdn(a2-3)Gal(b1-3)GlcNAc) was -0.752, the “glycan array binding signal (z-score)” value [7] was -1.26 and the “glycan array binding signal (z-score)” value [8] was -0.013. For the same binder, the “glycan array binding signal (z-score)” value [9] was -0.447, the “glycan array binding signal (z-score)” value [10] was -0.474 and the “glycan array binding signal (z-score)” value (Man(b1-4)GlcNAc) was -1.02. For the same binder, the “glycan array binding signal (z-score)” value [11] was 0.43, the “glycan array binding signal (z-score)” value [12] was 0.26 and the “glycan array binding signal (z-score)” value [13] was -0.826. For the same binder, the “glycan array binding signal (z-score)” value [14] was 0.415, the “glycan array binding signal (z-score)” value [15] was -0.482 and the “glycan array binding signal (z-score)” value [16] was -0.094. The “glycan array binding signal (z-score)” value [17] was -1.44, the “glycan array binding signal (z-score)” value [18] was 0.549 and the “glycan array binding signal (z-score)” value [19] was 12.8. The “glycan array binding signal (z-score)” value [20] was -0.722.
